Test [1] deals with Protein kinase C gamma type (Homo sapiens) (UniProt P05129). Particulars: at 1 µM.
Test [2] concerns the target T1, Protein kinase C iota type (Homo sapiens) (UniProt P41743).
T1 sequence (whole entry): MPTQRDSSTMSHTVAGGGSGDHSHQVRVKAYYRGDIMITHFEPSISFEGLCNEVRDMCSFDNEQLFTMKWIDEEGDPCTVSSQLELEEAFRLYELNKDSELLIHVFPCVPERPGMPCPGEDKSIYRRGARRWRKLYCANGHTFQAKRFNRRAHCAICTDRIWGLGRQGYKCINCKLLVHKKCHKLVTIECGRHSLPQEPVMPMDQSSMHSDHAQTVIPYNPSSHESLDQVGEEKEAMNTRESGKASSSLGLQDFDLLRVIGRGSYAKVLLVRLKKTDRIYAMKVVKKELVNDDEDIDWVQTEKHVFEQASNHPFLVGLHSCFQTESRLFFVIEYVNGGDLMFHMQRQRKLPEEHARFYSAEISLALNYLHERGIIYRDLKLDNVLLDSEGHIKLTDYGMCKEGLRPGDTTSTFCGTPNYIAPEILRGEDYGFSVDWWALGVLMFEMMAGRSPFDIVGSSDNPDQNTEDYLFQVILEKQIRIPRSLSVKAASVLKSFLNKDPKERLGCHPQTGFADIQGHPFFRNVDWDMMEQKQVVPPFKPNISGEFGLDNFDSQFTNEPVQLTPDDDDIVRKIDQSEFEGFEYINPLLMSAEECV
Particulars: at 0.1 µM.

Test [3] addresses T1, Protein kinase C iota type (Homo sapiens). The note with it: at 1 µM.
Test [4] has as its target Protein kinase C theta type (Homo sapiens) (UniProt Q04759). Particulars: at 0.1 µM.
For test [5] the target is unchanged. Particulars: at 1 µM.
The target in test [6] is Protein kinase C beta type (Homo sapiens) (UniProt P05771). Particulars: at 0.1 µM.
Chain of Protein kinase C beta type (Homo sapiens) (P05771 2-671 limits assumed): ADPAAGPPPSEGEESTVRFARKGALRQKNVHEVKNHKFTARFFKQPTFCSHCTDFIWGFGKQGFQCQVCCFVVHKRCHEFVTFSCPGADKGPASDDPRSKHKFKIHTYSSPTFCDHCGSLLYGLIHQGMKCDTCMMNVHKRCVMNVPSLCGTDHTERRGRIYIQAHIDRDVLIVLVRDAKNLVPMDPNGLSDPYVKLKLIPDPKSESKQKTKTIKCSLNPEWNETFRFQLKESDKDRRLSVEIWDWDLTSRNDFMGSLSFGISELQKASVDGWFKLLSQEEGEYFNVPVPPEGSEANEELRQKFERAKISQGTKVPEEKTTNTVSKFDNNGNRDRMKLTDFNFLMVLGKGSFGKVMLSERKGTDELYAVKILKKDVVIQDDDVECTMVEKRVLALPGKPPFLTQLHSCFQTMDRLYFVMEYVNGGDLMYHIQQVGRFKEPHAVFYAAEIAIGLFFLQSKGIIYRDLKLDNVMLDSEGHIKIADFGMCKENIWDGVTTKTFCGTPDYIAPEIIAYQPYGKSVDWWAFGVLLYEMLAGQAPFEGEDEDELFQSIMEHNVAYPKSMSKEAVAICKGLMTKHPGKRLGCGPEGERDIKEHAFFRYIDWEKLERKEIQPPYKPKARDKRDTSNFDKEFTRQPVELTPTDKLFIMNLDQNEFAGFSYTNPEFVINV
Test [7] has the same target. The note with it: at 1 µM.
In test [8] the target is T2, Serine/threonine-protein kinase D1 (Homo sapiens) (UniProt Q15139).
T2 sequence (whole entry): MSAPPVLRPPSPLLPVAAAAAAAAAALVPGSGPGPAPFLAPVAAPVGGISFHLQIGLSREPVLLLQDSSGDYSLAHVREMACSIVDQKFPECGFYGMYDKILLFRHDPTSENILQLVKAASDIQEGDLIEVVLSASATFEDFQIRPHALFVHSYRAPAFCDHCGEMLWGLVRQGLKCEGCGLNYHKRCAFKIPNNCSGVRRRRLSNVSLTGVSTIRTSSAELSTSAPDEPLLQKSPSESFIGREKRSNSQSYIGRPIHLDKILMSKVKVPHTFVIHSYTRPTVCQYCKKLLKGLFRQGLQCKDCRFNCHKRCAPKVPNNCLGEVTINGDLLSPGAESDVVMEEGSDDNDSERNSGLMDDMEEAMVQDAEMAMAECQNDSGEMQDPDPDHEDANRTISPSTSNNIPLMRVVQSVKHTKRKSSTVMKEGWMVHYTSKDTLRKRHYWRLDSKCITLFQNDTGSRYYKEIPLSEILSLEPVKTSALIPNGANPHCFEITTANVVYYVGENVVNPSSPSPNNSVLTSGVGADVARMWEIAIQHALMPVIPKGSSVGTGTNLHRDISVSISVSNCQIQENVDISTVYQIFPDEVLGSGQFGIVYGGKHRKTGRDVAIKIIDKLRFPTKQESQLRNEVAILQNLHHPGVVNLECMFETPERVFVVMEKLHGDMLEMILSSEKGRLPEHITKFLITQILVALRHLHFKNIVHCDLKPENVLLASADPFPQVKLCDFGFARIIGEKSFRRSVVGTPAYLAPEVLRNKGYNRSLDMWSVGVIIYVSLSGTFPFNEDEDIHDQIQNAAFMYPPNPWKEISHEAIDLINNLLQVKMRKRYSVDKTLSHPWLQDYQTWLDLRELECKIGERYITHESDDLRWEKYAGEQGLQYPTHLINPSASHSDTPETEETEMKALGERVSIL
The note with it: at 0.1 µM.

Test [9] addresses T2, Serine/threonine-protein kinase D1 (Homo sapiens). Particulars: at 1 µM.
Test [10] has as its target T3, Serine/threonine-protein kinase D2 (Homo sapiens) (UniProt Q9BZL6).
T3 sequence (whole entry): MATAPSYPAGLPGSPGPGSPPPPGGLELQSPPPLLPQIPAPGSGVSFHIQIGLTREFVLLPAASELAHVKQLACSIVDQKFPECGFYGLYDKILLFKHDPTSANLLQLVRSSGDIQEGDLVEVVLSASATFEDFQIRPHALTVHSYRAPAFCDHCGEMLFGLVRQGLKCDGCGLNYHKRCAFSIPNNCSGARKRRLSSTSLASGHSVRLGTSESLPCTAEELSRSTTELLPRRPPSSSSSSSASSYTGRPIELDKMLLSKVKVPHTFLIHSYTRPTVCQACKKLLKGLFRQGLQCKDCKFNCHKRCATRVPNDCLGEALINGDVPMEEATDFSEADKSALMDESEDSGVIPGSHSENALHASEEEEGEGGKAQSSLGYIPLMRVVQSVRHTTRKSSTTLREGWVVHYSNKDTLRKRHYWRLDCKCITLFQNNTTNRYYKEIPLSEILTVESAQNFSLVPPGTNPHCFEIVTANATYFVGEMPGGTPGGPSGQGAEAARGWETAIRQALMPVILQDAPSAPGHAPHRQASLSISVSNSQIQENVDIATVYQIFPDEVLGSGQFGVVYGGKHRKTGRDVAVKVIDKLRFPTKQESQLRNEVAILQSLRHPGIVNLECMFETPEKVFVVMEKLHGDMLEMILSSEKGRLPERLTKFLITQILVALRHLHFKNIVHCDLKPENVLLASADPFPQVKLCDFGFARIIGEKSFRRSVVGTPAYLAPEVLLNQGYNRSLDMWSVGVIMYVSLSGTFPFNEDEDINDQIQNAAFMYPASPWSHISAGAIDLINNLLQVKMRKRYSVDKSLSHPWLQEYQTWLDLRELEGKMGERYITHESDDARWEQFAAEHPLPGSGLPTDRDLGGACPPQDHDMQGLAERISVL
The note with it: at 0.1 µM.

For test [11], the target named is T3, Serine/threonine-protein kinase D2 (Homo sapiens). The note with it: at 1 µM.
Test [12] concerns the target T4, Serine/threonine-protein kinase D3 (Homo sapiens) (UniProt O94806).
T4 sequence (whole entry): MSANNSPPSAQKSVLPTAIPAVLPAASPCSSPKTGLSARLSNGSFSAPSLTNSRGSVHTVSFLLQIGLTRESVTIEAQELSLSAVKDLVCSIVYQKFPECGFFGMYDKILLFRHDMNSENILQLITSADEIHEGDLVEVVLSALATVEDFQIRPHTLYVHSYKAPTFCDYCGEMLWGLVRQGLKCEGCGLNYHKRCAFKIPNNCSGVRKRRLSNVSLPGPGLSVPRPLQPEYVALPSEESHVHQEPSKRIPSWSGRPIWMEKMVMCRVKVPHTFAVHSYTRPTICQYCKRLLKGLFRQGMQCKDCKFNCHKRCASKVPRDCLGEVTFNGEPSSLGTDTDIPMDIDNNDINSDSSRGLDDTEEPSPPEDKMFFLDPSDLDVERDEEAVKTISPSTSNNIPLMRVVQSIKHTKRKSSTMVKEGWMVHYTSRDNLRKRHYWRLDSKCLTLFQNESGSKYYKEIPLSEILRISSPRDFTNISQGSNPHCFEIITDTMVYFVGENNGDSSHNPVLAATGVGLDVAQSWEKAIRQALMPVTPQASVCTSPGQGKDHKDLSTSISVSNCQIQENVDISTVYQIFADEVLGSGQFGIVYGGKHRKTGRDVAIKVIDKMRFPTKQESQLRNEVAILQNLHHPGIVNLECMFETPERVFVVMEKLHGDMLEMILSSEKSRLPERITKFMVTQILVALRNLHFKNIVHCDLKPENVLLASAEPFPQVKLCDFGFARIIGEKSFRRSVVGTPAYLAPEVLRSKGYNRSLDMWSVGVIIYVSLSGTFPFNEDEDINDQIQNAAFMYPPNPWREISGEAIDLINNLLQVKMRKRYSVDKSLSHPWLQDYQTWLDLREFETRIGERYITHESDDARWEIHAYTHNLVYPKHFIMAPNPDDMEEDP
Particulars: at 0.1 µM.

Test [13] addresses T4, Serine/threonine-protein kinase D3 (Homo sapiens). The note with it: at 1 µM.
The target in test [14] is T5, cGMP-dependent protein kinase 1 (Homo sapiens) (UniProt Q13976).
T5 sequence (whole entry): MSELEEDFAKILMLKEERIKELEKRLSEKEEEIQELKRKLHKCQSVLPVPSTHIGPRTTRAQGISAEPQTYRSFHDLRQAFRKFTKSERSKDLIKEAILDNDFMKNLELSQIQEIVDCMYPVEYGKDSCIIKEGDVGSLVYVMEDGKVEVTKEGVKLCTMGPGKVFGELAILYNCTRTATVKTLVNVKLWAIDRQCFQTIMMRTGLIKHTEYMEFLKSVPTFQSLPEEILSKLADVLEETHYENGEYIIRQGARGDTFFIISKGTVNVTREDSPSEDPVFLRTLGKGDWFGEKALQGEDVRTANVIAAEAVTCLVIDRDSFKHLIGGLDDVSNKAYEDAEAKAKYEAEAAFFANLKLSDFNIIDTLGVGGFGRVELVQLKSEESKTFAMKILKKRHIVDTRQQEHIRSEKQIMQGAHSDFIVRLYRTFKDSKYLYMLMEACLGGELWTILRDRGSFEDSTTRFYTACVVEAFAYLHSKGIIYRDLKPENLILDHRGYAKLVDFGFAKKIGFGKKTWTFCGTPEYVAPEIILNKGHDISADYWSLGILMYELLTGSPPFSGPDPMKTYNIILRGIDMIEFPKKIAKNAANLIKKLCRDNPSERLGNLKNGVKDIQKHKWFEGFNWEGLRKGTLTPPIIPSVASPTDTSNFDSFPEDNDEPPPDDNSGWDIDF
The note with it: at 0.1 µM.

The target in test [15] is T5, cGMP-dependent protein kinase 1 (Homo sapiens). The note with it: at 1 µM.
Test [16] has as its target T6, cGMP-dependent protein kinase 2 (Homo sapiens) (UniProt Q13237).
T6 sequence (whole entry): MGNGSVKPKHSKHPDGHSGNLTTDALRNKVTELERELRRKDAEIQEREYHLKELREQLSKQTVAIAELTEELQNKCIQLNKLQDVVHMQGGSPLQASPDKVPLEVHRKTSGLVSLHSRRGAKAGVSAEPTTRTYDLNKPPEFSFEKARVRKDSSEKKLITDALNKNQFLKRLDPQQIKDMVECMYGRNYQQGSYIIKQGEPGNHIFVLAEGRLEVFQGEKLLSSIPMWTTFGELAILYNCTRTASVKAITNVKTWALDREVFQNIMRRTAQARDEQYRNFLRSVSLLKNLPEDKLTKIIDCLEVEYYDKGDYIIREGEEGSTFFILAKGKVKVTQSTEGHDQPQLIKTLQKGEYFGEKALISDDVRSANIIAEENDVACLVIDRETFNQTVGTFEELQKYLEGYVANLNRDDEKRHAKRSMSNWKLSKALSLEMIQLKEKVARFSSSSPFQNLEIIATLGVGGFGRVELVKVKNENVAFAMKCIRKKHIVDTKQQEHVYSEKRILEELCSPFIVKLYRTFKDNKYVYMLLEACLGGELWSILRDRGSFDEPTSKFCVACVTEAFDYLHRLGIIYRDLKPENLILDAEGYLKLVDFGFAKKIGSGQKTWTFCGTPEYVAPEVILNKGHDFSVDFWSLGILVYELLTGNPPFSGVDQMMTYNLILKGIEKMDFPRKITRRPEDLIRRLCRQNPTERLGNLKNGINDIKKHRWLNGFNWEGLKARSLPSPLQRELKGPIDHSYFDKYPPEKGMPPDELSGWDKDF
The note with it: at 0.1 µM.

Test [17] addresses T6, cGMP-dependent protein kinase 2 (Homo sapiens). Particulars: at 1 µM.
For test [18], the target named is T7, cAMP-dependent protein kinase catalytic subunit PRKX (Homo sapiens) (UniProt P51817).
T7 sequence (whole entry): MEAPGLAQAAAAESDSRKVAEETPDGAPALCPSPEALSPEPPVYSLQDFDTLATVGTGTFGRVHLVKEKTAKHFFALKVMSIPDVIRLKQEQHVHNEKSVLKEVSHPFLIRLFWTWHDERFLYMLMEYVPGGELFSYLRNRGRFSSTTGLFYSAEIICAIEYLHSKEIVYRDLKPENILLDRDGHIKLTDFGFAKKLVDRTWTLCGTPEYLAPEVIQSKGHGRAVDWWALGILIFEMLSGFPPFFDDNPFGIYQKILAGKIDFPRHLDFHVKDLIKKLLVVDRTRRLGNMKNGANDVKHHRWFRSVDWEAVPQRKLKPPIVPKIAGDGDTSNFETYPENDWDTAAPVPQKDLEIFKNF
Particulars: at 0.1 µM.

Test [19] concerns the target T7, cAMP-dependent protein kinase catalytic subunit PRKX (Homo sapiens). The note with it: at 1 µM.
Test [20] deals with Rho-associated protein kinase 1 (Homo sapiens) (UniProt Q13464). Particulars: at 0.1 µM.
Chain of Rho-associated protein kinase 1 (Homo sapiens) (Q13464 2-1354 limits assumed): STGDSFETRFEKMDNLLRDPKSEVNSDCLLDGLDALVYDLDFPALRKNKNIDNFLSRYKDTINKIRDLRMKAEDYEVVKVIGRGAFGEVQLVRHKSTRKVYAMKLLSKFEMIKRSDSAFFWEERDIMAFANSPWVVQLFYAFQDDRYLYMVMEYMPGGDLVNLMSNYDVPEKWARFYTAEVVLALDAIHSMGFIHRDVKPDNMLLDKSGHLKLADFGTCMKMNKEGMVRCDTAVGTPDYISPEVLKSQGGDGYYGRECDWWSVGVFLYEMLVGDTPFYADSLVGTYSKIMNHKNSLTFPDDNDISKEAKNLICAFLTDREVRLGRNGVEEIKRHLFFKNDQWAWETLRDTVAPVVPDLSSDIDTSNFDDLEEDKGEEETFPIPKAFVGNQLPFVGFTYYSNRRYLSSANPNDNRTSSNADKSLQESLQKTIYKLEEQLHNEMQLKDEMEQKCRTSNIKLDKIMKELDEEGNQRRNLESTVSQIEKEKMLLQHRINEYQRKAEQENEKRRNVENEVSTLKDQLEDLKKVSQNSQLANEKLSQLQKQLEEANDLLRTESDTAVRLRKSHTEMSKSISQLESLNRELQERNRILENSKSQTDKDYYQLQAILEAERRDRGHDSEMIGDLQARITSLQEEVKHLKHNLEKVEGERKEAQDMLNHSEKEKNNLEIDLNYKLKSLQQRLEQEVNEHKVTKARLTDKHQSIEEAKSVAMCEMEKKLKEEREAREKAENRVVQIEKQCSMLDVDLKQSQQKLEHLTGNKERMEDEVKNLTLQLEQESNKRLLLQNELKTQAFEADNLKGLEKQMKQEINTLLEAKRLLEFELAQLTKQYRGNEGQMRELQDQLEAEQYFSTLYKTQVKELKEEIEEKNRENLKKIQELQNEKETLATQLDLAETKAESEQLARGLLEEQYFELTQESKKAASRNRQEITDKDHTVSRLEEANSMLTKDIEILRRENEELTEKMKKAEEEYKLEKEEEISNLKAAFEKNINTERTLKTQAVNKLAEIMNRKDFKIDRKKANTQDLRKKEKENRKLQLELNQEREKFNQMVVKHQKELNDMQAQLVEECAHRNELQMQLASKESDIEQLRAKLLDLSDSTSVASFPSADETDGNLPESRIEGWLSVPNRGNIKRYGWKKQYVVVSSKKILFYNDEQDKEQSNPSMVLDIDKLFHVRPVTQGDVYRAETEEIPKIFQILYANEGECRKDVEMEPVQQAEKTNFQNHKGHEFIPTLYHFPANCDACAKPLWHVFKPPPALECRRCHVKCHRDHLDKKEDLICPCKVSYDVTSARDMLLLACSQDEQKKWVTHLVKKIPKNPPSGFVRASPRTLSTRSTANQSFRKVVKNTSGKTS

The term inhibition denotes the share of the control response that was lost under treatment. Higher therefore signals a response far below the control.

Chain of Protein kinase C theta type (Homo sapiens) (Q04759 whole entry, looked up): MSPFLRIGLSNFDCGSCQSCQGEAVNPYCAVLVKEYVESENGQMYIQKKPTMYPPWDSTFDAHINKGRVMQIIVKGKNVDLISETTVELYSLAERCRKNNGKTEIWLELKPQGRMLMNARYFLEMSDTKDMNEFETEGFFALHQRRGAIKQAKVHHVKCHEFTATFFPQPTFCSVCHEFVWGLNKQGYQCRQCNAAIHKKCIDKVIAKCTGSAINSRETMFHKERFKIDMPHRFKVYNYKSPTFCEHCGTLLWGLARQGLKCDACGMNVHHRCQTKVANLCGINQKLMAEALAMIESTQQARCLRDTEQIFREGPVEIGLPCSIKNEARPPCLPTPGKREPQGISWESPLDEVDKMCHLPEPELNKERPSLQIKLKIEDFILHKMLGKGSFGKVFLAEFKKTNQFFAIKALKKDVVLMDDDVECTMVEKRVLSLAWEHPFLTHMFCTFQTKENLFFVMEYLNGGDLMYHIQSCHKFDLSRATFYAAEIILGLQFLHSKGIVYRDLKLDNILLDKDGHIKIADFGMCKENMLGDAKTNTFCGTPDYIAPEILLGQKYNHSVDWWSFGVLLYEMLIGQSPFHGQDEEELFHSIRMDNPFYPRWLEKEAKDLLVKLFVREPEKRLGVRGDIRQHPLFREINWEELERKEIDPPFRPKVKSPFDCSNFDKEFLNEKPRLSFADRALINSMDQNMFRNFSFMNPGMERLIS

On to `O=C1Nc2ccc(I)cc2C1=Cc1cc(Br)c(O)c(Br)c1`, for which the inhibition in [1] turned out to be 2.63%; in [2], 0.72%; in [3] it was 1.75%; in [4], 1.74%; in [5] it was 2.5%; in test [6], 0.99%. Also, the inhibition in test [7] is 1.87%; in test [8], 3.52%; in [9] it was 4.76%; in test [10] it was 2.97%; in test [11], 1.24%; in test [12], 3.73%. The inhibition in test [13] amounted to 3.16%; in [14] it was 3.82%; in test [15], 5.76%; in test [16], 2.47%; in test [17], 6.45%; in [18], 0.49%. Also, the inhibition in test [19] amounted to 2.04%; in test [20] it was 2.76%.

With `O=C1Nc2ccccc2/C1=C/Nc1ccc(-n2cncn2)cc1`, the inhibition in test [1] came to 2.93%; in [2], 2.78%; in [3], 2.15%; in [4], 2.93%; in test [5], 4.7%; in test [6] it was 1.94%. The inhibition came out at 4.54% in test [7]; 5.12% in [8]; 7.88% in [9]; 6.14% in [10]; 6.07% in test [11]; 4.94% in test [12]. Also, the inhibition in [13] is 6.5%; in test [14] it was 3.06%; in [15] it was 5.48%; in test [16] it was 2.51%; in test [17], 14.4%; in test [18] it was 2.56%. The inhibition came to 7.18% in [19] and 1.71% in test [20].
